Hits are enriched below; roughly 2.8% of the tested compounds scored in any of these assays.
PAFAH2 inh: PAFAH2 enzyme inhibitors, primary screen, biochemical, fluorescence polarization, human; Platelet-activating factor acetylhydrolase 2, cytoplasmic (Homo sapiens), Q99487; recombinant PAFAH2, FP-rhodamine activity probe; inhibition, % at 3.39 µM; 0.99% of 340,000 active; AID 492956, 2010;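 active means inhibition above the mean over all tested compounds plus 3 SD, cut at about 30% in these data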;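 further: inhibitors block probe labeling of enzyme so polarization drops; 0% = enzyme with DMSO and 100% = wells lacking PAFAH2 protein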
pPAFAH inh: pPAFAH enzyme inhibitors, primary screen, biochemical, fluorescence polarization, human | Platelet-activating factor acetylhydrolase (Homo sapiens), Q13093 | recombinant pPAFAH, FP-rhodamine probe fluorescence polarization | 1.5% of 330,000 active | inhibition, % at 3.39 µM;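 active means inhibition above the mean inhibition across the screen plus 3 SD, cut at about 25% in these data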;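 further: inhibitors block binding of the rhodamine activity-based probe so polarization drops; 0% = enzyme with DMSO and 100% = wells lacking pPAFAH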
PAFAH1B2 FP inh: PAFAH1B2 enzyme inhibitors, primary screen, biochemical, fluorescence polarization, human; Platelet-activating factor acetylhydrolase IB subunit alpha2 (Homo sapiens), P68402; recombinant PAFAH1B2, FP-rhodamine activity probe; inhibition, % at 3.39 µM; 1.2% of 340,000 active; AID 492953, 2010;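 active means inhibition above the mean of all tested compounds plus 3 SD, cut at about 24% in these data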;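 further: 0% = enzyme with DMSO and 100% = wells lacking PAFAH1B2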
Target sequence (P68402 whole entry, looked up): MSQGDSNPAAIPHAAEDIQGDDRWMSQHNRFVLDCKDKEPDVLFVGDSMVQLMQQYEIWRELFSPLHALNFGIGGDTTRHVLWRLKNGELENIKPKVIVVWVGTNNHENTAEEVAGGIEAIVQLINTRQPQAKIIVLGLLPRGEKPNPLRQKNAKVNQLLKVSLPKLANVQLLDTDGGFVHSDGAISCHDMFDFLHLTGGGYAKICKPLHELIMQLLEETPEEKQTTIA
PAFAH1B3 FP inh: PAFAH1B3 enzyme inhibitors, primary screen, biochemical, fluorescence polarization, human; Platelet-activating factor acetylhydrolase IB subunit alpha1 (Homo sapiens), Q15102; recombinant PAFAH1B3, FP-rhodamine probe; inhibition, % at 3.39 µM; 0.28% of 340,000 active;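 active means inhibition above the screen-wide average of all tested compounds plus 3 SD, cut at about 25% in these data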;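 further: 0% = enzyme with DMSO only and 100% = wells lacking PAFAH1B3 protein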
PME-1 inh: PME-1 inhibitors via competitive probe labeling, primary screen, biochemical, fluorescence polarization, FP-Rh probe, HTS | 0.53% of 320,000 active | recombinant PME-1 | inhibition, % at 5.9 µM;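 active means inhibition above the campaign mean of all compounds plus 3 SD, cut at about 26% in these data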;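 further: competitive labeling of PME-1 active site by serine hydrolase directed probe; 0% = PME-1 with DMSO and 100% = wells lacking PME-1 enzyme; inhibitors block probe labeling so polarization falls and inhibition rises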
Target sequence (Q9Y570 whole entry, looked up): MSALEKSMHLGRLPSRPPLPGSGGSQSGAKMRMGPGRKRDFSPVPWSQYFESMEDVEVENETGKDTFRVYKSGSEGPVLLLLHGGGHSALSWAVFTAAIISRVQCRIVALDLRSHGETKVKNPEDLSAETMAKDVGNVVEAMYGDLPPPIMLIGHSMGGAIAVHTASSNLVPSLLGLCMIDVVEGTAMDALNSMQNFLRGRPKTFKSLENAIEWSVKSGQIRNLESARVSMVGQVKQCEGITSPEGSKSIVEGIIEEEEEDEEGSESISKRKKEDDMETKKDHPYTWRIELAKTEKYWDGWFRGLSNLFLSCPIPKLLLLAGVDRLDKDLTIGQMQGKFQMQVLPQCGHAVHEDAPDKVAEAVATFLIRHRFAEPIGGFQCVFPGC
Fam108B counter: mouse Fam108B serine hydrolase inhibitors, primary screen, counter-screen for RBBP9 inhibitor project, biochemical, fluorescence polarization; recombinant Fam108B, FP-Rh probe fluorescence polarization; inhibition, % at 9.51 µM; 0.33% of 300,000 active; AID 1947, 2009;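 active means inhibition above the screen mean inhibition plus 3 SD, computed separately per campaign, cut at about 18% in these data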;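 further: inhibitors lower polarization as less probe binds the enzyme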
PAFAH2 confirm: PAFAH2 enzyme inhibitors, confirmation, biochemical, fluorescence polarization, human; inhibition, % at 3.39 µM; shares compounds with PAFAH2 inh; 65% of 2,300 active; recombinant PAFAH2, FP-rhodamine activity probe;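 active means mean inhibition over three repeats above a set limit taken from the earlier primary screen, cut at about 30% in these data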;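 further: inhibitor blocks binding of rhodamine activity probe so polarization falls; 0% = enzyme with DMSO and 100% = wells lacking PAFAH2 protein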
* = called active by the depositor; x = not tested or not shown.

SMILES	PAFAH2 inh	pPAFAH inh	PAFAH1B2 FP inh	PAFAH1B3 FP inh	PME-1 inh	Fam108B counter	PAFAH2 confirm
Cc1ccc(S(=O)(=O)Nc2cccc(-c3cn4ccsc4n3)c2)cc1	-8.6	-0.2	6.1	2.3	1.8	-1.7	x
CN(C(=O)c1ccccc1C(=O)OCC(=O)Nc1cccc(Br)c1)c1ccccc1	75.9*	1.7	-1.9	-4.3	7.9	x	76.0*
O=C(NN1C(=O)NC2(CCCCC2)C1=O)c1ccc(-c2ccc([N+](=O)[O-])cc2)o1	2.1	10.9	0.4	4.6	2.4	5.1	x
O=C(CNC(=S)N(CCCN1CCOCC1)Cc1cccs1)NCc1ccccc1Cl	47.0*	4.6	-1.0	5.8	-3.5	-2.0	31.3*
CCOCC(=O)Nc1ccc(C)c(Cl)c1	-29.1	0.6	2.6	7.3	-4.2	-3.8	x
Cc1nnc(NC(=O)C2CC(=O)N(c3ccccc3)C2)s1 (centres undefined)	-2.8	-7.7	3.1	6.7	-3.2	2.1	x
COc1ccc(-n2c(C)cc(C(=O)Cn3nnc4ccccc4c3=O)c2C)cc1	72.6*	-1.3	-4.9	10.4	-13.4	-2.5	-2.1
CSc1ccc(S(=O)(=O)N2CCC(C(=O)N3CCc4ccccc4C3)CC2)cc1	-5.9	-9.6	-2.2	2.6	5.0	0.7	x
Cc1ccccc1C(C)NS(=O)(=O)c1ccc2c(c1)OCCO2 (centres undefined)	2.2	-1.1	4.6	14.5	x	x	x
O=C(COC(=O)/C=C/c1cccc(C(F)(F)F)c1)NC1CCCCCC1	31.1*	-3.8	1.4	3.0	0.1	x	42.8*
CCc1ccc(CN(C)Cc2nc(Cc3cccc(C(F)(F)F)c3)no2)nc1	5.5	17.0	5.4	13.3	-0.3	1.9	x
O=c1oc(-c2ccccc2)nc2ccsc12	43.7*	0.8	-3.6	4.0	-8.9	-0.9	29.7*
Cn1c(SCC(=O)Nc2ccc(Br)cn2)nnc1C1CC1	0.2	1.1	3.2	-1.8	4.5	0.0	x
Cc1ccnc(N2CCC(C(=O)Nc3ccc(Oc4ccccc4)cc3)CC2)n1	2.8	2.0	-0.3	6.8	-3.5	2.9	x
COc1ccc(CN(C(C)=O)c2ccccc2C(=O)O)cc1	-0.2	-2.1	-1.4	7.8	4.1	-3.3	x
Cc1cc(=O)n2cn[nH]c2n1	2.0	x	8.7	2.3	x	x	x
O=C(COC(=O)c1ccccc1)Nc1ccc(Cl)cn1	45.8*	1.6	0.2	7.4	-3.8	-1.0	49.2*
COC(=O)CC1C(=O)NCCN1C(=S)Nc1ccc(F)cc1 (centres undefined)	3.8	2.2	2.6	6.3	0.0	2.5	x
O=C(c1ccc(S(=O)(=O)N2CCCCCC2)cc1)N1CCN(c2ccccc2F)CC1	1.5	3.6	-5.9	-5.8	3.8	-1.0	x
Cc1ccc(S(=O)(=O)N2CCN(C(=O)/C=C/c3ccco3)CC2)cc1	6.7	5.8	5.3	-11.2	0.1	1.4	x
Cc1ccc(NC(=O)COC(=O)c2ccc(-n3nc(C)cc3C)cc2)c(F)c1	41.8*	18.8	2.8	-0.2	x	x	42.5*
O=C(COC(=O)/C=C/c1ccccc1[N+](=O)[O-])NC1CC1	36.1*	20.0	6.7	-4.1	-5.4	-4.4	22.5
O=C(COC(=O)/C=C/c1ccccc1)NC1CCCCCC1	88.6*	x	1.6	7.3	x	x	81.8*
CC(=O)c1ccc(OCC(=O)OCC(=O)Nc2sccc2C(N)=O)cc1	1.5	9.6	5.0	1.4	1.1	x	x
CCOc1ccc(-n2c(C)cc(C(=O)NS(=O)(=O)c3ccc(C)cc3)c2C)cc1	5.0	-6.4	-4.5	7.0	-3.9	-2.8	x
SMILES	PAFAH2 inh	pPAFAH inh	PAFAH1B2 FP inh	PAFAH1B3 FP inh	PME-1 inh	Fam108B counter	PAFAH2 confirm
O=C(COC(=O)C1CCCCC1)Nc1cccc(Br)c1	77.4*	7.5	-1.7	4.2	3.3	x	70.8*
CCOc1cc(C(=O)OCc2ccc([N+](=O)[O-])cc2)ccc1OCC(=O)N1CCOCC1	17.2	10.3	-4.8	-3.9	4.3	0.0	x
Cc1cc(C)c(OCC(=O)Nc2ccccn2)c([N+](=O)[O-])c1	32.8*	1.4	0.9	-1.0	-1.4	0.3	0.9
Cc1nn(-c2ccccc2)c(Cl)c1C(=O)NCCCCNC(=O)c1c(C)nn(-c2ccccc2)c1Cl	-11.0	6.1	3.9	6.2	3.1	-4.9	x
CNC(=O)C(C)Sc1ccc(S(=O)(=O)N2CCOCC2)cn1 (centres undefined)	-7.8	-5.7	0.2	6.3	2.8	x	x
COc1ccc(/C=C/C(=O)OCC(=O)NCc2ccccc2Cl)cc1OC	79.2*	-2.6	0.4	12.2	x	x	76.5*
COc1ccccc1NC(=O)COC(=O)c1cc2c(s1)CCC2	54.4*	x	0.6	0.6	x	x	38.5*
O=c1oc(-c2ccc(Br)cc2)nc2ccccc12	76.3*	-6.0	-4.7	4.3	-4.9	-9.3	69.8*
COc1cccc(NC(=O)COC(=O)c2sccc2C)c1	82.4*	12.3	1.9	6.9	x	x	81.8*
CN(C)S(=O)(=O)c1cccc(C(=O)OCC(=O)Nc2ccccc2OC(F)F)c1	33.0*	11.4	5.1	4.0	3.7	1.1	25.2
CCCCCC(=C/c1ccccc1)/C=N/Nc1ccc(S(=O)(=O)N2CCOCC2)cc1[N+](=O)[O-]	-2.8	x	2.2	5.3	x	x	x
CCN(CCNC(=O)C1CCN(S(=O)(=O)CC)CC1)c1ccccc1	5.0	2.1	1.0	-2.7	-2.5	1.0	x
CC(C)(C)C1CCC(=NOC(=O)c2ccc(F)cc2)CC1 (centres undefined)	80.7*	5.3	5.1	6.4	0.0	-1.3	84.0*
NS(=O)(=O)c1cc2c(cc1Cl)NC(CSCc1ccccc1)=NS2(=O)=O	33.9*	-5.0	23.3	-4.1	2.5	0.0	26.2
CCC(CC)NC(=O)COC(=O)c1ccc(OCC(=O)Nc2ccccc2OC)c(OC)c1	59.7*	-0.7	-6.4	2.9	4.0	2.1	63.4*
OC1C(O)C(O)C(O)C(O)C1O (centres undefined)	-13.1	2.3	-2.7	-6.5	-0.2	0.8	x
CC(NC(N)=O)C(=O)OCC(=O)c1ccc(-c2ccccc2)cc1 (centres undefined)	3.8	6.8	-3.5	-2.6	-10.8	-0.6	x
O=C(COC(=O)CC1CCCC1)Nc1cccc(F)c1	81.4*	20.6	-4.2	-1.5	0.2	x	81.3*
Cc1ccc(C(=O)OCC(=O)Nc2ccc(F)c(Cl)c2)o1	84.8*	7.4	0.8	3.1	2.5	x	74.8*

Source: PubChem BioAssay (The Scripps Research Institute Molecular Screening Center)
